RBX1-CUL1 inh = human ROC1-CUL1 E3 ligase inhibition; actives 0.6% (n = 140,000); inhibition, % at 10 µM; in vitro K48 di-Ub FRET, acceptor:donor ratio, 45 min; in the data active = inhibition above about 25%
A number is an active result; – = inactive. The full list was thinned out, with hits kept by preference.

SMILES	RBX1-CUL1 inh
COc1cc(N2CCCC2)c(OC)cc1/C=C1\SC(=O)N(Cc2ccc(C)cc2)C1=O	–
CN1C(=O)/C(=C/c2cccn2C(C)(C)C)C(=O)NC1=S	86.8
c1ccc(-n2ncc3c2CCCC3NCc2cccn2-c2ncccn2)nc1 (stereo unspecified)	–
O=C1c2ccccc2C(=O)C(O)(O)C1(O)O	99.9
N#C/C(=C\C=C(/Cl)c1ccccc1)C(N)=O	38
CCn1c(=O)c2c(nc3n2CC(C)CN3c2ccc(OC)cc2)n(C)c1=O (stereo unspecified)	–
O=S(=O)(c1ccc(Br)s1)N1CCOCC1	–
CN(C)/C=C1\C=C2C(=O)c3ccccc3N2C1=O	37
CCSc1nnc(NC(=O)OC)s1	–
Cc1cccc(NC(=O)N2CCN(c3ccccc3C)CC2)c1	–
COc1cc(N2CCCC2)c(OC)cc1C=C1C(=O)c2ccccc2C1=O	48.2
N#Cc1ccc(-c2ccc(/C=C3\SC(=Nc4ccccc4)N(Cc4ccco4)C3=O)o2)cc1	53
CN(Cc1nccs1)C(=O)c1ccc2nc(C3CC3)oc2c1	–
CC1=NN(c2ccc(S(N)(=O)=O)cc2)C(=O)/C1=C\c1ccc(N(C)C)c(Br)c1	68.0
CCN(CC)CCN=C(N)C(C#N)CC1=Nc2ccccc2C1=O (stereo unspecified)	–
COc1cc(OC)cc(N2C(=O)CSC23C(=O)Nc2ccccc23)c1 (stereo unspecified)	–
COc1cc(OC)c(OC)cc1/C=C1\C(=O)NC(=S)N(c2ccc(F)cc2)C1=O	–
O=C(O)CCCCCN1C(=O)/C(=C2\SC(=S)N(CCCCCC(=O)O)C2=O)SC1=S	65
O=C(Nc1cc(Cl)ncn1)NC1(C(F)(F)F)Oc2ccccc2O1	–
NC(=O)c1oc2ccccc2c1NC(=O)CCCCCN1C(=O)c2ccccc2C1=O	–
Cc1ccc(-c2ccccc2)n1-c1ccc(Cl)c(C(=O)O)c1	–
Cn1cccc1/C=C/c1cc(Br)c(/C=C/c2cccn2C)cc1Br	95
CN(C)S(=O)(=O)N1CCC(CO)(Cc2cccc(F)c2)CC1	–
CC(=O)c1c(=O)n(O)cc2ccccc12	91.0
O=C(O)c1cc(NCc2ccc(Oc3ccccc3)cc2)c2c(Cl)cc(Cl)cc2n1	–
SMILES	RBX1-CUL1 inh
Cc1cc(-c2ccccc2)nn1-c1nc2ccccc2s1	–
CCCN1C(=O)/C(=C/c2ccc(N(C)C)cc2)SC1=S	–
CC(=O)c1ccccc1Sc1ccc(Cl)cc1	–
CCOC(=O)C1C(C)=NC2=C(C(=O)c3ccccc32)C1c1ccc(O)cc1 (stereo unspecified)	–
CCOc1c(Br)cc(/C=C2/SC(=O)N(CC(=O)OC)C2=O)cc1Br	–
CC#CCN1C(=O)NC(Cc2cccc(F)c2)(C2CCN(C(=O)CC3=CCCCC3)CC2)C1=O (stereo unspecified)	–
CC1(C)Cc2cc(CNC(=O)C3CCN(c4ccccc4)C3=O)ccc2O1 (stereo unspecified)	–
O=C(NC1CCCCC1)c1ccc(CN2CCCCC2)cc1	–
Cn1c(=O)c2c(ncn2CC(O)CN2CCCC2)n(C)c1=O (stereo unspecified)	–
COc1ccc(-c2csc(NC(=S)NC(=O)c3cc(Cl)ccc3Cl)n2)cc1Br	–
COC(=O)C(OC)(OC)C(c1ccccc1)C(C#N)C(=O)O (stereo unspecified)	–
CCOc1ccc(/C=C2\SC(=Nc3ccc(F)cc3)NC2=O)cc1OC	–
CCCn1c(C)c(CC(=O)N(C)CC(=O)OC)c2c1CC(C)(C)CC2=O	–
COCC1CCCCN1C(=O)c1csc2nc(-c3ccc(Cl)cc3)cn12 (stereo unspecified)	–
CN1C(=O)/C(=C\c2ccc(-c3ccccc3C(=O)O)o2)SC1=S	–
N#C/C(=C/c1ccc([N+](=O)[O-])o1)C(=O)O	73
Oc1ccc(Oc2ncccn2)cc1	–
c1ccc2c(c1)ccc1nsnc12	–
CCSc1ccc2nc(-c3ccc(I)cc3)cn2c1	–
COC(=O)c1c(S(=O)(=O)NCc2ccc(Cl)cc2)sc2c1CCN(C(=O)C(C)C)C2	–
CCSc1nnc(NC(=O)C(C)C)s1	–
CCOC(=O)c1c(C)n(-c2ccccc2)c(C)nc1=S	–
CCOC(=O)/C(C#N)=N/Nc1c([N+](=O)[O-])ccc(C)c1C	–
Cc1ccccc1C(c1ccccc1)C1C(=O)c2ccccc2C1=O (stereo unspecified)	–
NC(=O)COc1ccc(Cl)cc1CNC1CCCCC1	–
Cc1cc(C)nc(NS(=O)(=O)c2ccc(NC(=O)Nc3ccc(Cl)cc3)cc2)n1	25
O=C(O)CCCCCN1C(=O)c2ccc3c4c(ccc(c24)C1=O)C(=O)N(CCCCCC(=O)O)C3=O	–
CCOc1c(Br)cc(/C=C2\SC(=S)N(CC(=O)O)C2=O)cc1Br	–
c1ccc2c(c1)Cc1ccccc1C2=Nc1nc2ccccc2[nH]1	–

Screens from PubChem.
